# Assay results from PubChem BioAssay AID652058 (Broad Institute, 2013).
# In all, about 1,200 compounds went through this assay and about 870 (72%) were called active. Not shown: some 3% with an inconclusive outcome. The set was probably picked from earlier hits. A selection follows. Results with a measured potency or affinity are listed apart. A number with no mark means an inactive call.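 How the source made its calls: active means every test run fits a falling curve whose half-maximal concentration is at most twice the top valid dose; inconclusive means runs disagree, or flat 30 to 70% inhibition, or poor fit; inactive means every run inactive: flat, rising or weaker potency.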
# Experiment: ZM109 Env clade C HIV-1 fusion inhibitors, dose response, HeLa effector, CEM target cells, luciferase, cherry-pick (AID 652058);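 further: 0% = neutral control wells and -100% = maraviroc 300 nM wells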
# Details: HeLa Env/CEM cell fusion, 16-24 h; series mostly up to 35 µM; activity change, negative = inhibition: at the top concentration
row,SMILES,"activity change, negative = inhibition"
1,Cc1ccc2c(c1)c1c3n2CCN(CC(N)=O)C3CCC1 (configuration not stated),81.6%
2,COc1ccc2[nH]c3c(N4CCC(O)(c5cccc(C(F)(F)F)c5)CC4)ncnc3c2c1,-82.8%
3,CCOC(=O)C(C)Oc1cccc2c(=O)n(CC(=O)NCCc3ccc(OC)c(OC)c3)ccc12 (configuration not stated),-38.6%
4,CC1(C(=O)NCc2ccc3c(c2)OCO3)CCN1Cc1csc2ccccc12 (configuration not stated),-13.3%
5,COc1ccc(NS(=O)(=O)c2cccc(C(=O)NNC(=O)CNC(=O)c3ccc(C)cc3)c2)cc1,35.8%
6,COc1ccc(NS(=O)(=O)c2ccc3c(c2)OCCO3)cc1OC,-10.5%
7,O=C(Cc1ccc(Cl)cc1Cl)Nc1ccncc1,-15.2%
8,COc1ccc(/C=C/c2nc(S(=O)(=O)c3ccccc3)c(NCCCN(C)C)o2)cc1OC,-36.4% [at 16 µM]
9,COC(=O)c1ccc(NC(=O)c2ccc(CN3CCOCC3)cc2)cc1,-20.5%
10,Nc1ccn([C@@H]2O[C@H](C(=O)NCc3ccc4c(c3)OCO4)[C@@H](O)[C@H]2O)c(=O)n1,14.6%
11,CC(C)CC#Cc1ccc2c(c1)O[C@@H](CN(C)S(=O)(=O)c1ccc(F)cc1)[C@H](C)CN([C@@H](C)CO)S2(=O)=O,-29.4%
12,Cc1cc2ncn(S(=O)(=O)N3CCCCC3)c2cc1C,1.39%
13,CCN1CCN(S(=O)(=O)c2ccc(Cl)c(C(=O)Nc3ccccc3N3CCCC3)c2)CC1,21.8%
14,C[C@H]1CN([C@@H](C)CO)C(=O)c2cccc(NC(=O)C3CCCCC3)c2O[C@H]1CN(C)S(C)(=O)=O,11.4%
15,CNC[C@@H]1Oc2c(N)cccc2C(=O)N([C@@H](C)CO)C[C@@H]1C,15.9%
16,C[C@@H]1CN([C@@H](C)CO)C(=O)c2cccc(NC(=O)c3cnccn3)c2O[C@H]1CN(C)Cc1ccc(Cl)c(Cl)c1,95.2%
17,c1csc(-c2csc3ncnc(NCCCN4CCOCC4)c23)c1,-26.2%
18,Oc1ccc(C=NNc2ccccn2)c(O)c1,23.9% [at 16 µM]
19,COc1ccc(-c2nnc(Nc3nc4c(OC)cccc4s3)o2)cc1,5.13%
20,CCn1ncc(C2=NOC(C(=O)Nc3ccc(C)cc3)C2)c1C (configuration not stated),6.73% [at 16 µM]
21,Cc1ccc(-n2nnnc2-c2cnn(-c3ccc(F)cc3)c2C(F)(F)F)cc1,4.65%
22,C[C@H](CO)N1C[C@H](C)[C@H](CN(C)C(=O)Nc2ccccc2)Oc2c(NS(=O)(=O)c3ccc(F)cc3)cccc2C1=O,84.3% [at 16 µM]
23,C[C@@H]1CN([C@H](C)CO)C(=O)c2cc(NS(=O)(=O)c3ccc(F)cc3)ccc2O[C@H]1CN(C)Cc1ccc(C(F)(F)F)cc1,-41.2%
24,CNC[C@H]1Oc2c(NC(=O)Nc3ccc(C(F)(F)F)cc3)cccc2C(=O)N([C@@H](C)CO)C[C@H]1C,39.4% [at 16 µM]

row,SMILES,"activity change, negative = inhibition"
1,Cc1ccc(-n2ncc3c(N4CCN(c5ccccc5)CC4)ncnc32)c(C)c1,181%
2,Cc1ccc(Cn2ncc3c(N4CCN(c5ccc(C)cc5)CC4)ncnc32)cc1,-44.6%
3,COc1cccc(CNc2nc(NCc3ccccc3OC)nc3ccsc23)c1,-21.1%
4,CCOc1ccc(-c2cc(CCCC(=O)Nc3cccc(OC)c3)no2)cc1,71.3%
5,Cc1cc(C(C)(C)C)oc1C(=O)N(CC(=O)NC1CCCC1)Cc1ccc(Cl)cc1,-42.4%
6,CCCc1cc(C(=O)NCc2ccc(OC)cc2)no1,28.6%
7,O=C(CC1C(=O)NCCN1Cc1cccc(F)c1)NC1CCCCC1 (configuration not stated),-44.7%
8,CCN(CCn1cccn1)C(=O)CC1C(=O)NCCN1CCc1ccccc1 (configuration not stated),-40.9%
9,COc1ccc(-c2cn3c(C)c(C(=O)Nc4cccc(NC(C)=O)c4)sc3n2)cc1,-22% [at 16 µM]
10,Cn1cc(S(=O)(=O)N2CCOCC2)cc1C(=O)Nc1cccc(Cl)c1,-25.3%
11,COc1cccc(CN2CCC2(C)C(=O)Nc2cccc(Oc3ccccc3)c2)c1OC (configuration not stated),-31.8%
12,CC(=O)c1ccc([C@H]2C[C@@]34CN(C(=O)OC(C)(C)C)S(=O)(=O)[C@H]3C[C@H]2O4)cc1,40.5%
13,c1ccc(Cc2cnc(N3CCN(Cc4csc5ccccc45)CC3)nc2)cc1,16.5%
14,O=C(NNC(=O)C(c1ccccc1)c1ccccc1)c1ccccn1,-20.2%
15,CC(C)(C)n1nc(Cc2cccc3ccccc23)c2c(N)ncnc21,16.9%
16,C[C@@H]1CN([C@H](C)CO)C(=O)c2cccc(NC(=O)c3ccncc3)c2O[C@@H]1CN(C)Cc1ccc(C(=O)O)cc1,-18.2%
17,COc1ccccc1N1CCN(Cc2ccc(O)c3ncccc23)CC1,41.3%
18,Cc1cc(C)nc(/N=C(\N)Nc2ccc(CC(=O)OC(C)C)cc2)n1,38.8%
19,O=C(Nc1ccc(CN2CCOCC2)cc1)c1ccc(-c2cccc(Cl)c2)o1,117%
20,CCC(=O)NC(=S)Nc1cccc(Cl)c1N1CCCCC1,43.4%
21,COc1ccc([Si](C)(C)[C@H]2[C@H](CCO)O[C@@]3(C(=O)N(Cc4cccc(N5CCOC5=O)c4)c4ccccc43)[C@@H]2C)cc1,-36.4%
22,O=C(NCc1ccccc1)c1ccc(C(=O)NCc2ccccc2)cc1,-58.9%
23,O=C(Nc1cccn(Cc2c(Cl)cccc2Cl)c1=O)c1ccc(Cl)cc1,55.6%
